# Calls of active or inactive are those of the source.
# Key:
# [1] = small molecules captured by biotinylated probe aFSTL3 – biochemical, small-molecule microarray, fluorescence 635/667, stem cell growth factor project, primary screen (AID 1064); conditions: higher = more signal;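 further: measures binding of the biotinylated anti-FSTL3 antibody to printed compounds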
# [2] = binders from COS7 lysate, DM2A8 probe, primary screen, torsin A project, cell lysate, small-molecule microarray, fluorescence 635/667 (AID 1065); conditions: higher = more signal, COS7 lysate expressing mutant human TOR1A
# [3] = small molecules captured by biotinylated probe aFGF2 – biochemical, small-molecule microarray, fluorescence 635/667, stem cell growth factor project, primary screen (AID 1067); conditions: higher = more signal;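 further: measures binding of biotinylated aFGF2 protein to printed compounds on slides; z-score merges feature fluorescence and signal-to-noise across triplicate slides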
# [4] = small molecules captured by biotinylated probe aFGF10 – biochemical, small-molecule microarray, fluorescence 635/667, stem cell growth factor project, primary screen (AID 1071); conditions: higher = more signal;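 further: score merges 667 nm spot intensity and signal to noise from triplicate slides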
# [5] = target: Neurogenic locus notch homolog protein 2 (Homo sapiens) (UniProt Q04721); assay: small molecules binding Notch2 protein – biochemical, small-molecule microarray, 635 nm fluorescence, stem cell growth factors, primary screen (AID 1073); conditions: higher = more signal
# [6] = target: Pro-neuregulin-1, membrane-bound isoform (Homo sapiens) (UniProt Q02297); assay: small molecules binding neuregulin-1 protein – biochemical, small-molecule microarray, fluorescence 635/667, psychiatric disease protein project, primary screen (AID 1075); conditions: NRG1 binding, 635 nm fluorescence, higher = more signal;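 further: score combines 667 nm spot fluorescence with signal to noise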
# [7] = test system: Neuregulin-1 EGF-like domain; assay: small molecules binding NRG1 EGF domain – biochemical, small-molecule microarray, 635 nm fluorescence, primary screen (AID 1081); conditions: higher = more signal;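 further: binding of the protein to compounds printed on small-molecule microarray slides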
# [8] = FRG1 expression reporter modulators in myotubes – cell-based, C2C12 myotubes, firefly/Renilla luciferase, luminescence, FRG1 inhibition for FSHD, primary screen (AID 1084); conditions: FRG1 promoter luciferase, higher = more signal, called active from +8 up or from −8 down
# [9] = small molecules captured by biotinylated probe aFST – biochemical, small-molecule microarray, fluorescence 635/667, stem cell growth factor project, primary screen (AID 1086); conditions: higher = more signal;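 further: score merges 667 nm fluorescence with signal-to-noise of each printed compound spot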
# [10] = binders of probe aHhip on microarray, primary screen, stem cell growth factor project, biochemical, small-molecule microarray, fluorescence 635/667 (AID 1087); conditions: higher = more signal;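 further: score merges spot fluorescence at 667nm with spot signal to noise ratio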
# [11] = test system: PRMT1 (protein arginine N-methyltransferase 1); assay: small molecules binding arginine methyltransferase PRMT1 – biochemical, small-molecule microarray, 635 nm fluorescence, primary screen (AID 1088); conditions: higher = more signal;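 further: binding of Prmt1 protein to compounds spotted on small-molecule microarray slides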
# [12] = growth effects on S. cerevisiae YJM789 – YJM789 clinical isolate, OD600, 24 h, basal, primary screen (AID 1089); conditions: higher = more signal, called active from +8 up or from −8 down;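 further: growth of clinical yeast isolate S. cerevisiae YJM 789 seeded 1000 cells per well; test concentration not given here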
# [13] = S. pombe growth modifiers, basal conditions – strain 972, OD600, 24 h, no modulator, primary screen (AID 1090);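 further: basal condition with compound alone and no growth modifier present; test concentration not given here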; conditions: S. pombe 972 growth, higher = more signal, called active from +8 up or from −8 down
# [14] = budding yeast growth modifiers under rapamycin – strain BY4716, OD600, 96 h, primary screen (AID 1091); further: test concentration not given here; conditions: S. cerevisiae BY4716 + rapamycin, higher = more signal, called active from +8 up or from −8 down
# [15] = target: Torsin-1A-interacting protein 2 (Homo sapiens) (UniProt Q8NFQ8); assay: small molecules binding lysate-expressed LULL1 – cell lysate, human LULL1 lysate, 635/667 nm fluorescence, primary screen (AID 1092); conditions: small-molecule microarray, hLULL1 lysate binding, 635 nm fluorescence; higher = more signal;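 further: probe is lysate of COS7 cells overexpressing human LULL1; score merges per-feature 667 nm fluorescence with signal-to-noise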
# [16] = optical density change of DRC41 E. coli – strain DRC41, OD650, 24 h, E. coli filamentation project, primary screen (AID 1093);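 further: MC1000 strain lacking acrAB efflux and sulA so SOS filamentation is blocked; test concentration not given here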; conditions: E. coli DRC41 growth, higher = more signal, called active from +8 up or from −8 down
# [17] = probe aLefty2 binding to arrayed compounds – biochemical, biotinylated probe, 635/667 nm fluorescence, primary screen (AID 1094); conditions: small-molecule microarray, higher = more signal;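 further: score merges spot fluorescence near 667 nm with spot signal-to-noise ratio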
# [18] = test system: Noggin (protein binding on small-molecule microarray); assay: small molecules binding Noggin protein – biochemical, 635/667 nm fluorescence, primary screen (AID 1095); conditions: 635 nm fluorescence, higher = more signal;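 further: score merges 667 nm feature fluorescence with signal to noise over triplicate slides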
# [19] = target: Neurogenic locus notch homolog protein 3 (Homo sapiens) (UniProt Q9UM47); assay: small molecules binding NOTCH3 protein – biochemical, 635/667 nm fluorescence, primary screen (AID 1096); conditions: small-molecule microarray, 635 nm fluorescence, higher = more signal
# [20] = probe aEGFR binding to arrayed compounds – biochemical, biotinylated probe, 635/667 nm fluorescence, primary screen (AID 1097); conditions: small-molecule microarray, higher = more signal;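 further: probe is a biotinylated anti-EGFR antibody binding compounds printed on slides; score combines fluorescence near 667 nm and signal to noise of each spot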
# Sequence of Neurogenic locus notch homolog protein 2 (Homo sapiens) (Q04721 whole entry, looked up, canonical isoform): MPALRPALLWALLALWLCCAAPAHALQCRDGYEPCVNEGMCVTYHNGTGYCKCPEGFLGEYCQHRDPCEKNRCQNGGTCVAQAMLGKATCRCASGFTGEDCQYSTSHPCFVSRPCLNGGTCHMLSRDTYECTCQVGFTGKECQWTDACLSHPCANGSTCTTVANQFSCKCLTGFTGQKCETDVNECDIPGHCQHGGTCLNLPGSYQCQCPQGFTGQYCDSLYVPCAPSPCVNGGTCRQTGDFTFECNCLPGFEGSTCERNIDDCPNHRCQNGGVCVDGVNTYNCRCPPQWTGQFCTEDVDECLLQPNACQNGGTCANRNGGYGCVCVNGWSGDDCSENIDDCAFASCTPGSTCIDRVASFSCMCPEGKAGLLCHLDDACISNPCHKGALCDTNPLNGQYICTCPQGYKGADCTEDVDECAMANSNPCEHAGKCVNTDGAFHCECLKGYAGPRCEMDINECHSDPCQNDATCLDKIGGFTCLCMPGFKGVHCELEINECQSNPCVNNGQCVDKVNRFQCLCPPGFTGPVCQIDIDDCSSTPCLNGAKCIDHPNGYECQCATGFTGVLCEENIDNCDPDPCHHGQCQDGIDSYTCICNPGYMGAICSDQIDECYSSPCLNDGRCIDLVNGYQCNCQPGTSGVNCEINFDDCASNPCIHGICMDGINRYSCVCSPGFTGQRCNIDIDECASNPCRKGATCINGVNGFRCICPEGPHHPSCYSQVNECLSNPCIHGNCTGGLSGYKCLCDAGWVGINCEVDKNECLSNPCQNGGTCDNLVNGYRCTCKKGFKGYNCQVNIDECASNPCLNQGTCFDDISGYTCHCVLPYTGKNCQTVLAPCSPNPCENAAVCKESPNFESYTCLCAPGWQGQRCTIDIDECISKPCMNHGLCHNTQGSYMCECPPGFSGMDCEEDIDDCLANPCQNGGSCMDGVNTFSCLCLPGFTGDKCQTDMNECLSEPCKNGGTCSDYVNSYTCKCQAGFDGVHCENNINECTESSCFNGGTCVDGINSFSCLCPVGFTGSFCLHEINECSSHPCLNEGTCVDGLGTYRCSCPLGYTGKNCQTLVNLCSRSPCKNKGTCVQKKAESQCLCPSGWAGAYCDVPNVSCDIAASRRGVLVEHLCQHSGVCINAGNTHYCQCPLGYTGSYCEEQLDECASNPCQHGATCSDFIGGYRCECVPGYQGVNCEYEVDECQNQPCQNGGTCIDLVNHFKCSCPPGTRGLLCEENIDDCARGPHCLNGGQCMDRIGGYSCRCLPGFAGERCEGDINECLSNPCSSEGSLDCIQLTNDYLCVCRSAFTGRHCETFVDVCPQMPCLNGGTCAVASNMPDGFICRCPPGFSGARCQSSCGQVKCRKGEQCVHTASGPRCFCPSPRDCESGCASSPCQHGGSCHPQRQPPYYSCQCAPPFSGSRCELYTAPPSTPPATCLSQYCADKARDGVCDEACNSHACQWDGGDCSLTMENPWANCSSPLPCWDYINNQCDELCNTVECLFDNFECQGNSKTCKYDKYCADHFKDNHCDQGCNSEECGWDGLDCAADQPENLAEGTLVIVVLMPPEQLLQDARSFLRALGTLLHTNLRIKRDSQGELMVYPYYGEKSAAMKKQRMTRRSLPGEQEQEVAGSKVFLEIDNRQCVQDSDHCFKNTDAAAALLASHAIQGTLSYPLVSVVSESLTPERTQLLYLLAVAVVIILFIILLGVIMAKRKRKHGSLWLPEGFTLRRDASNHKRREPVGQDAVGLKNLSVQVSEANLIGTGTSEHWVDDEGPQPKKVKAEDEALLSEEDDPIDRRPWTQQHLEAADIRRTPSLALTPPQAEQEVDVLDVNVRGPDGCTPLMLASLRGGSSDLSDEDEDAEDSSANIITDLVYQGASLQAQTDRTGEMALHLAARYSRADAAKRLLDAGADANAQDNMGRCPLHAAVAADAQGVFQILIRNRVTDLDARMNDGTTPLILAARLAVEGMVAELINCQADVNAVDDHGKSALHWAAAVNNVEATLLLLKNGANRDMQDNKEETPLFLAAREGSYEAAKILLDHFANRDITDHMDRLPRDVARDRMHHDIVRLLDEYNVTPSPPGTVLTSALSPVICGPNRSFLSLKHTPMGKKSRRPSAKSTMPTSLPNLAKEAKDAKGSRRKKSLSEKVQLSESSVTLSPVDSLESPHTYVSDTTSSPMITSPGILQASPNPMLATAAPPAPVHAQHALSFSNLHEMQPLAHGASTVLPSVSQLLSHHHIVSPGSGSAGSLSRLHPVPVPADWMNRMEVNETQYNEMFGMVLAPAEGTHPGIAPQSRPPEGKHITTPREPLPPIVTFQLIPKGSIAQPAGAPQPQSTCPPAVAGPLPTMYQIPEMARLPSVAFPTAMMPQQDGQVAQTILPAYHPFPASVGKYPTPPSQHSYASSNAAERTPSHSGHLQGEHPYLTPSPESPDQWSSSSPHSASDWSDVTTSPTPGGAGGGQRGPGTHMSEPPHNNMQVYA
# Sequence of Neurogenic locus notch homolog protein 3 (Homo sapiens) (Q9UM47 whole entry, looked up): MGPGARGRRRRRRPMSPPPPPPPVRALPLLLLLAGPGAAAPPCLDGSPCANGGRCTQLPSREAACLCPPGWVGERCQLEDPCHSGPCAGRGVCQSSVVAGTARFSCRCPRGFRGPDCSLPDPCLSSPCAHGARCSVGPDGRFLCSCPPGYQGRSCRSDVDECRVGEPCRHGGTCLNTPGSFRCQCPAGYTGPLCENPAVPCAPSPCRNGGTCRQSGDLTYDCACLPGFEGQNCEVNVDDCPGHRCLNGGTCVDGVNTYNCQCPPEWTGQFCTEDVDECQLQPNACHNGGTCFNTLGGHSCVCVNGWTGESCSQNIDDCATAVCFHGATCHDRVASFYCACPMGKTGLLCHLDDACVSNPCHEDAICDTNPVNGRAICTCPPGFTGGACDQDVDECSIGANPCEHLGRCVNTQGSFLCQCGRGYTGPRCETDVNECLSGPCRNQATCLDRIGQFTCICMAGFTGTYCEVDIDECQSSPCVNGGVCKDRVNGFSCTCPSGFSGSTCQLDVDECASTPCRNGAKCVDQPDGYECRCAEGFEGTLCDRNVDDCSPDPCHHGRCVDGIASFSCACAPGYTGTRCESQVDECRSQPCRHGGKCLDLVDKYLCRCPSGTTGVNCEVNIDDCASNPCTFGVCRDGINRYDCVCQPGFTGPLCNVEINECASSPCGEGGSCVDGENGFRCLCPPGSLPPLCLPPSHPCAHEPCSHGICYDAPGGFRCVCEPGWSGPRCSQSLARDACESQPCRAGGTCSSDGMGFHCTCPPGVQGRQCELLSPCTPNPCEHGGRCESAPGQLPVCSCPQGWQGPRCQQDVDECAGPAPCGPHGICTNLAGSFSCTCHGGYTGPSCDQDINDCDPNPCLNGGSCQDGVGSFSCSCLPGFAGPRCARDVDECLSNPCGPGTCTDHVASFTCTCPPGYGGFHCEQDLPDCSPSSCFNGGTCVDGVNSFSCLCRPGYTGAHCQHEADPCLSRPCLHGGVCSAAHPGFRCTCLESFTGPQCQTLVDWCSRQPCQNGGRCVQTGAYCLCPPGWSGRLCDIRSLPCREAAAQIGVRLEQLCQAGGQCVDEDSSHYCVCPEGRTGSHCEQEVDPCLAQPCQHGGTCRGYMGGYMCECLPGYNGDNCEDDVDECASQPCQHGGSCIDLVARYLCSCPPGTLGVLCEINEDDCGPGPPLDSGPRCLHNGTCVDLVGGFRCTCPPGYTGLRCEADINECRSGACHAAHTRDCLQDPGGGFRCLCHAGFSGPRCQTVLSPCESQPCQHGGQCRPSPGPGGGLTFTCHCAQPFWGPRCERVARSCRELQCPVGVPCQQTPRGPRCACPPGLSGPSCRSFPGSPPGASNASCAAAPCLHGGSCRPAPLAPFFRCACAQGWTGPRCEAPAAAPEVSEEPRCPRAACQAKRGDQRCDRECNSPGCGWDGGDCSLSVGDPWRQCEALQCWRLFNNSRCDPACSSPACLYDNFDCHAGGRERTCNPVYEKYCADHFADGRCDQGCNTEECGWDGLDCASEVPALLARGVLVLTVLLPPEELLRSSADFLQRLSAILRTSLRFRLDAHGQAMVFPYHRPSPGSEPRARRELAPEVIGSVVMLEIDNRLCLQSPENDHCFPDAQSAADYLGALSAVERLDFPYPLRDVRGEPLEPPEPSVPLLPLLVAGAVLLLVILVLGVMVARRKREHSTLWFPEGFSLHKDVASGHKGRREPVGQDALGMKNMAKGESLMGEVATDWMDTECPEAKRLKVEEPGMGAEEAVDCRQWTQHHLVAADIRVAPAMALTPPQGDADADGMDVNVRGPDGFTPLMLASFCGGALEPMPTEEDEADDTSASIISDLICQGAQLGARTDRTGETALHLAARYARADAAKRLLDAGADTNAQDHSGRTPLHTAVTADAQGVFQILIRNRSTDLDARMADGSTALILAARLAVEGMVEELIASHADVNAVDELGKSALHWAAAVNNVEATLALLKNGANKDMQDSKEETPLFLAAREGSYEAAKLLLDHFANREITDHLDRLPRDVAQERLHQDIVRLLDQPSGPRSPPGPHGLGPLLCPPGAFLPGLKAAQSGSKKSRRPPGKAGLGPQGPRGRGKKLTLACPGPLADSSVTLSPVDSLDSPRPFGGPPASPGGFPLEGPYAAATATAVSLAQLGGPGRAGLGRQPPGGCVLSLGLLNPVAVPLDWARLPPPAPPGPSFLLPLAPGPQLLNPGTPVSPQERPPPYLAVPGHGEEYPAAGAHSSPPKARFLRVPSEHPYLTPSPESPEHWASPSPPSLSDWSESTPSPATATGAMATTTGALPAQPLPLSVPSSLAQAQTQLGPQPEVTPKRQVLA
SMILES,composite z-score [1],composite z-score [2],composite z-score [3],composite z-score [4],composite z-score [5],composite z-score [6],composite z-score [7],z-score [8],composite z-score [9],composite z-score [10],composite z-score [11],z-score [12],z-score [13],z-score [14],composite z-score [15],z-score [16],composite z-score [17],composite z-score [18],composite z-score [19],composite z-score [20]
CCOC(=O)C[C@H]1[C@H](OC(=O)Cc2ccc3c(c2)OCO3)[C@@H](NC(=O)C2CCCCC2)c2cc(OCCCO)ccc2N1C(=O)c1ccc2ccccc2n1,0.695,0.246,-0.003,0.234,0.904,0.196,0.519,-2.88 (inactive),0.857,-0.335,0.688,0.327 (inactive),-1.46 (inactive),-0.591 (inactive),1.34,0.848 (inactive),-0.0798,1.98,1.09,0.0428
CC(C)(C)OC(=O)CC[C@]1(C(=O)NCCN2CCOCC2)N=C(c2ccc(OCCCO)cc2)O[C@H]1c1ccccc1,0.445,-1.1,-0.0939,-0.109,-0.313,1.66,1.09,0.273 (inactive),0.285,-0.0618,1.55,0.681 (inactive),0.0586 (inactive),-0.23 (inactive),3.23,0.437 (inactive),-0.007,-0.316,-0.532,0.34
CCOC(=O)[C@H]1C/C=C/C[C@H](C(=O)OCC)C(=O)O[C@H]2[C@@H](OC)O[C@H](CO)[C@@H](OC(=O)CCc3ccccc3)[C@@H]2OC1=O,-0.146,-0.267,0.461,-0.485,-1.08,0.815,-0.0615,-1.26 (inactive),-0.555,-0.169,0.182,0.491 (inactive),-1.29 (inactive),15.2 (active),0.0772,-0.677 (inactive),-0.132,0.0226,0.01,-0.314
CC=CC(O)C1C=CC2C(=O)N(c3ccccc3)C(=O)C2N1Nc1ccc([N+](=O)[O-])cc1 (stereo not given),-0.241,0.0149,-0.0534,0.407,0.998,1.69,0.981,0.515 (inactive),0.126,-0.0003,0.725,-0.0987 (inactive),1.17 (inactive),1.44 (inactive),2.65,-0.699 (inactive),-0.0931,0.257,0.512,0.0007
C=CCOC(=O)[C@H]1[C@@H]2C(=O)O[C@@H](c3ccccc3)[C@@H](c3ccccc3)N2[C@@H](c2ccc(OCCOC(=O)[C@H]3C[C@H]4C(=O)N[C@@H](CCCC[N+](C)(C)C)C(=O)N4[C@H]3c3cccc(OCCO)c3)cc2)[C@]12C(=O)Nc1ccc(I)cc12,-0.345,0.46,-0.0937,0.723,0.312,0.288,0.755,0.707 (inactive),-0.278,-0.126,1.29,1.11 (inactive),2.23 (inactive),4.75 (inactive),0.7,0.396 (inactive),-0.166,0.673,0.456,0.002
CC(C)CN1C(=O)[C@@]2(Cc3ccccc31)c1ccccc1C(=O)N(Cc1ccccc1C(F)(F)F)[C@H]2c1ccc(CO)cc1,0.0106,-0.0077,-0.167,0.2,-0.202,-0.84,-1.12,-1.04 (inactive),0.0594,-0.374,-1.7,-1.17 (inactive),-0.147 (inactive),-3 (inactive),-1.21,-0.861 (inactive),0.0169,-0.0224,-0.527,-0.187
Cc1ccc(S[C@]2(C(=O)NCc3ccccc3)CC(=O)N(C(C)C)[C@@H]2c2ccc(CO)cc2I)cc1,2,-0.464,-0.177,-0.392,-1.09,1.05,0.399,-1.16 (inactive),0.03,0.0623,0.448,-2.82 (inactive),-1.38 (inactive),0.317 (inactive),1.73,0.349 (inactive),0.299,-0.466,-0.44,-0.229
CN1C(=O)C2C(C1=O)C1C=C(c3ccc(CO)cc3)C2C(c2cccs2)N1Cc1cccc(OC(F)(F)F)c1 (stereo not given),-0.16,0.669,-0.109,0.432,1.25,1.87,1.35,0.785 (inactive),0.875,0.0505,1.55,-1.68 (inactive),-2.57 (inactive),3.35 (inactive),2.65,0.907 (inactive),0.0007,1.38,1.09,-0.013
CCC[C@@H]1C[C@@]1(CCC)[C@@H](NP(=O)(c1ccccc1)c1ccccc1)c1ccc(Cl)cc1,0.337,-0.23,0.0368,-0.387,-0.615,-0.23,-0.414,1.8 (inactive),-0.223,0.982,-0.189,1.2 (inactive),0.095 (inactive),0.956 (inactive),0.334,-1.79 (inactive),-0.0703,0.112,-0.151,-0.233
COC(=O)C[C@H]1O[C@]2(C(=O)N(C)c3ccccc32)[C@@H](C)[C@@H]1[Si](C)(C)c1ccc(C)cc1,-0.361,0.285,0.033,0.453,0.778,0.274,0.815,-2.37 (inactive),0.512,0.28,1.12,-0.421 (inactive),-11.3 (active),-0.673 (inactive),0.797,2.17 (inactive),-0.137,1.27,0.989,-0.0674
CC1CC/C=C\[C@H]2OC34C=CCN(CCN5CCOCC5)C(=O)[C@H]3N(CCO)C(=O)[C@@H]4C2C(=O)O1 (stereo not given in full),0.507,-0.342,0.013,-0.105,-0.807,-0.917,-0.376,-0.322 (inactive),-0.421,-0.4,-0.623,-0.962 (inactive),0.0701 (inactive),0.005 (inactive),-0.144,1.25 (inactive),-0.103,-0.982,-0.43,-0.196
C=CCN1Cc2ccccc2C[C@@]2(N=C(c3ccc(OCCCO)cc3)O[C@H]2c2ccccc2)C1=O,0.633,0.604,0.0109,-0.364,1.09,1.04,1.29,-1.32 (inactive),0.383,0.297,1.55,-4.69 (inactive),-11.1 (active),4.42 (inactive),3.13,0.55 (inactive),-0.051,1.04,0.968,0.0047
C=CCC(OC(C)=O)[C@@H]1[C@@H](N(Cc2cc3ccccc3o2)C(=O)c2ccc(C)cc2)c2cc(OCCCO)ccc2N1C(=O)Cc1ccc2ccccc2c1 (stereo not given in full),0.222,-0.603,0.0755,0.113,-0.242,-0.0075,-0.345,-0.286 (inactive),0.292,0.107,-0.208,0.627 (inactive),-0.423 (inactive),0.469 (inactive),0.0257,2.18 (inactive),0.18,1.81,-0.725,-0.094
C=C[C@H](COC(C)=O)NS(=O)(=O)c1ccc(Br)cc1,-0.127,-0.256,-0.151,-0.286,-0.506,0.241,0.656,1.54 (inactive),0.0509,-0.0618,-0.0232,0.0313 (inactive),-1.4 (inactive),-0.124 (inactive),-0.0639,0.506 (inactive),-0.0598,0.0055,-0.564,-0.227
O=C1NC(=O)C2C1C=CC(C(O)c1ccc3c(c1)OCO3)N2Nc1ccccn1 (stereo not given),-0.0049,0.0415,0.271,0.204,0.994,1.91,1.16,-0.653 (inactive),0.364,0.0274,0.227,-0.976 (inactive),1.02 (inactive),-0.939 (inactive),2.78,-0.541 (inactive),0.0787,0.233,0.552,-0.0999
CC=CC(O)C1C=CC2C(=O)N(C)C(=O)C2N1N1CCCCC1 (stereo not given),-0.0771,0.326,-0.0231,0.862,1.45,1.85,1.26,1.89 (inactive),0.697,-0.305,1.34,-0.322 (inactive),1.01 (inactive),-0.207 (inactive),3.52,-1.53 (inactive),0.0974,0.605,1.09,-0.115
Cc1ccc(C(C)CC(O)C2C=CC3C(=O)N(c4ccccc4)C(=O)C3N2Nc2ccc(C(C)C)cc2)o1 (stereo not given),1.15,1.05,0.102,0.712,1.58,1.93,0.765,0.543 (inactive),0.992,-0.0772,0.843,0.379 (inactive),0.0145 (inactive),0.842 (inactive),1.28,-1.36 (inactive),0.295,-0.641,1.04,0.14
O=C(O)[C@H](Cc1ccccc1)n1cc(-c2ccccn2)nn1,-0.158,-0.258,-0.149,0.306,0.377,0.286,1.07,1.24 (inactive),0.321,-0.0672,0.427,0.445 (inactive),1.25 (inactive),-0.609 (inactive),0.524,-0.631 (inactive),-0.103,0.665,0.596,-0.042
CC(C)(C)N1CC=CC23O[C@@H]4C=CCOC(=O)[C@@H]4[C@H]2C(=O)N(CCCO)[C@@H]3C1=O (stereo not given in full),0.698,-0.182,-0.199,-0.838,-1.54,-0.475,1.08,0.619 (inactive),-1,-0.0994,-0.768,0.149 (inactive),0.0155 (inactive),-0.288 (inactive),-0.558,1.27 (inactive),-0.147,-1.62,-1.54,-0.314
Cc1c(NC(=O)/C(C#N)=C/C=C/c2ccc(N(C)C)cc2)c(=O)n(-c2ccccc2)n1C,-0.266,0.297,0.29,0.82,1.18,1.49,1.17,3.7 (inactive),0.512,0.409,1.55,-0.0755 (inactive),-0.544 (inactive),-0.299 (inactive),2.6,0.482 (inactive),0.647,0.586,0.739,0.118

# Source: PubChem BioAssay
